Laboratory results: PubChem BioAssay (NCATS)
Records with an inconclusive call do not appear. Active and inactive are the calls of the source. Unless noted, calls come from the whole dose curve; as a rule, active = well fitted inhibition curve with a large enough effect; inconclusive = small, poorly fitted or top-dose-only effect; inactive = flat fitted curve, though single readings scatter. Peptide text beside a SMILES is read from it.

How the values were obtained:
[1] = qHTS Assay for Lipid Storage Modulators (AID 1519; calls by dose curve; note: potency is the fitted concentration of half-maximal effect; for activity change, negative = inhibition: % is set by controls: 0 for no effect and ±100 for the full control effect); settings: Drosophila S3 cells, BODIPY lipid droplet/cell ratio, laser cytometry, cells loaded with oleic acid; for activity change, negative = inhibition: at 57.5 µM (top of the series)
Summary of the method: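 Cells seeded at 5,000 per well were treated with compounds over a concentration series and loaded with oleic acid (400 uM, as added). Lipid droplet fluorescence (488 nm excitation, 500-530 nm channel) was read by laser-scanning cytometry and normalized to 20 uM Triacsin C.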

[2] = target: Luciferin 4-monooxygenase (Photinus pyralis) (UniProt P08659); assay: Biochemical firefly luciferase enzyme assay for NPC (AID 624030);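 note: purified P. pyralis luciferase at 10 nM with luciferin and ATP substrate; 0% = DMSO and -100% = full luciferase inhibition by PTC124 control; nearly all actives have a fitted effect of over 70% in size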; settings: purified P. pyralis luciferase, luminescence, 5 min; series mostly up to 24.9 µM
Summary of the method: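 Purified P. pyralis luciferase at 10 nM in 50 mM Tris Acetate (final), luminescence read within 5 minutes of enzyme addition to compounds. Activity normalised to PTC124 versus DMSO; concentration-response curves classed by r2, magnitude and activity.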

[3] = qHTS profiling for inhibitors of Plasmodium falciparum proliferation (AID 504749); note: potency is the fitted concentration of half-maximal effect;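 for activity, negative = inhibition: 0% = DMSO vehicle and full inhibition = artemisinin control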; for all read-outs here: nearly all actives have a fitted effect of over 60% in size; settings: P. falciparum in erythrocytes, SYBR Green DNA, 72 h; for activity, negative = inhibition: at 28.7 µM (top of the series)
Summary of the method: (§1)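 P. falciparum-infected erythrocytes (0.3% parasitemia, 2.5% hematocrit) incubated with compound 72 h at 37 C, 5% CO2. Parasite DNA detected by SYBR Green after lysis, overnight at room temperature; normalised to 0.29 uM artemisinin and DMSO.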

3D7 = assay: as above; settings: P. falciparum in erythrocytes, SYBR Green DNA, 72 h; series mostly up to 12.8 µM
Summary of the method: as §1

C2A = assay: as above; settings: P. falciparum in erythrocytes, SYBR Green DNA, 72 h; series mostly up to 12.8 µM
Summary of the method: as §1

CP217 = assay: as above; settings: P. falciparum in erythrocytes, SYBR Green DNA, 72 h; series mostly up to 12.8 µM
Summary of the method: as §1

CP237 = assay: as above; settings: P. falciparum in erythrocytes, SYBR Green DNA, 72 h; series mostly up to 12.8 µM
Summary of the method: as §1

CP238 = assay: as above; settings: P. falciparum in erythrocytes, SYBR Green DNA, 72 h; series mostly up to 12.8 µM
Summary of the method: as §1

CP252 = assay: as above; settings: P. falciparum in erythrocytes, SYBR Green DNA, 72 h; series mostly up to 12.8 µM
Summary of the method: as §1

CP291 = assay: as above; settings: P. falciparum in erythrocytes, SYBR Green DNA, 72 h; series mostly up to 12.8 µM
Summary of the method: as §1

CP297 = assay: as above; settings: P. falciparum in erythrocytes, SYBR Green DNA, 72 h; series mostly up to 12.8 µM
Summary of the method: as §1

ECU = assay: as above; settings: P. falciparum in erythrocytes, SYBR Green DNA, 72 h; series mostly up to 12.8 µM
Summary of the method: as §1

HB3 = assay: as above; settings: P. falciparum in erythrocytes, SYBR Green DNA, 72 h; series mostly up to 12.8 µM
Summary of the method: as §1

PAD = assay: as above; settings: P. falciparum in erythrocytes, SYBR Green DNA, 72 h; series mostly up to 12.8 µM
Summary of the method: as §1

PC26 = assay: as above; settings: P. falciparum in erythrocytes, SYBR Green DNA, 72 h; series mostly up to 12.8 µM
Summary of the method: as §1

SC27B = assay: as above; settings: P. falciparum in erythrocytes, SYBR Green DNA, 72 h; series mostly up to 12.8 µM
Summary of the method: as §1

[4] = target: Glucocorticoid receptor (Homo sapiens) (UniProt P04150); assay: GR-EFC Redistribution (AID 451; calls by dose curve; note: potency is the fitted concentration of half-maximal effect); settings: CHO-K1 GR-EFC translocation, beta-gal luminescence, 2 h
Summary of the method: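 CHO-K1 cells expressing nuclear EA and GR-ED fragments of b-gal; compounds titrated up to 46 uM final, 2 h at 37 C. GR nuclear translocation read as complemented b-gal luminescence after 1 h RT detection.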

[5] = target: 3',5'-cyclic-AMP phosphodiesterase 4B (Homo sapiens) (UniProt Q07343); assay: qHTS Assay for Inhibitors of PDE-IV (AID 607; active = well fitted activation curve with a large enough effect in the main read-out, with a control signal flat, not every such curve was filed as active; note: % of control where 0% means no effect); settings: HEK293 ACTOne CNG channel cells, membrane potential fluorescence; series mostly up to 22.9 µM
Summary of the method: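 ACTOne HEK293 cells carry a modified cAMP-gated CNG channel and express endogenous PDE4; plated 1000 cells/well, compounds up to 22.9 uM final. Membrane-potential dye fluorescence (ex 535/em 590) was read; parental cells received 10 uM forskolin + 100 uM RO 20-1724.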

[6] = target: Ubiquitin carboxyl-terminal hydrolase 1 (Homo sapiens) (UniProt O94782); assay: Inhibitors of USP1/UAF1: Pilot qHTS (AID 504865); settings: purified USP1/UAF1, Ub-rhodamine cleavage fluorescence; series mostly up to 114 µM;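 note: rhodamine fluorescence freed from ubiquitin-rhodamine substrate followed over time; top concentration of the series differs between compounds; % is set by controls: 0 for no effect and ±100 for the full control effect; nearly all actives have a fitted effect of over 35% in size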
Summary of the method: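 Kinetic fluorescence assay: 1nM USP1/UAF1, 15 min compound preincubation, then 150nM Ub-Rho; 480/540 nm.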

[7] = measured here: cell count channel max response
[8] = measured here: lipid channel max response

Sequence of Ubiquitin carboxyl-terminal hydrolase 1 (Homo sapiens) (O94782 whole entry, looked up): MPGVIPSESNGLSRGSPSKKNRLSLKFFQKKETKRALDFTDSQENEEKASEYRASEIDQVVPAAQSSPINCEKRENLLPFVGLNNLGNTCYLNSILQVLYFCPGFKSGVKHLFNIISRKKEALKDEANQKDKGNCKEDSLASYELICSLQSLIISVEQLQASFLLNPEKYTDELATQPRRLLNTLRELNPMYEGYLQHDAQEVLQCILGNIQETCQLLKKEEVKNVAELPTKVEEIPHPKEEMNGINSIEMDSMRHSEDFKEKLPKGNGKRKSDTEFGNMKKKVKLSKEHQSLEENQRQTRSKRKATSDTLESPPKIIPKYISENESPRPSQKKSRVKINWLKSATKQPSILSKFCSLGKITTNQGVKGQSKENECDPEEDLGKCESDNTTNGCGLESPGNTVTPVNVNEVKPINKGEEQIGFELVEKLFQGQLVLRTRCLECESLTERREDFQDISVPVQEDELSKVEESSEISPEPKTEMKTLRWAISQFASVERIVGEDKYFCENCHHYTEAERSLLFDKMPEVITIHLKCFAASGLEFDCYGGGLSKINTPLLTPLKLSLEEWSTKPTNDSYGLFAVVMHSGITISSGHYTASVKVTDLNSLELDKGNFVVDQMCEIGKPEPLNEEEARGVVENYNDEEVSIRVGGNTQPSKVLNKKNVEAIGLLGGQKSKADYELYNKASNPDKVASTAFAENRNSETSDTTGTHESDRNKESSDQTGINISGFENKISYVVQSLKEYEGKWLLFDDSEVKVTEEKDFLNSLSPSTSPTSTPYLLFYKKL
Sequence of Luciferin 4-monooxygenase (Photinus pyralis) (P08659 whole entry, looked up): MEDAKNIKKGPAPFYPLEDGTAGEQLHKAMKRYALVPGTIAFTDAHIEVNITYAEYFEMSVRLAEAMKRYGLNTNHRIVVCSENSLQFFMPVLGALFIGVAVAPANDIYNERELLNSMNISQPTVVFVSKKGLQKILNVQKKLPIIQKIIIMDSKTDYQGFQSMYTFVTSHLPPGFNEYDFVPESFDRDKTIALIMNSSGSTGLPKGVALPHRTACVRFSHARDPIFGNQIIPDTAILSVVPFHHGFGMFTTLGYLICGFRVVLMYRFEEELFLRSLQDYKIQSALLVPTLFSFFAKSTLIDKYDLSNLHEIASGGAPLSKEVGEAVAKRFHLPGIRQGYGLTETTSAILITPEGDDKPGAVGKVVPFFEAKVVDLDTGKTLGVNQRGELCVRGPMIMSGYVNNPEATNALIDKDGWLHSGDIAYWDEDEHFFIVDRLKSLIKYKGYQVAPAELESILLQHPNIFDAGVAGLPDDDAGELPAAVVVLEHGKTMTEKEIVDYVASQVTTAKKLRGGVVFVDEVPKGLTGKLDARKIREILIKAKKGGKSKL
Sequence of 3',5'-cyclic-AMP phosphodiesterase 4B (Homo sapiens) (Q07343 whole entry, looked up): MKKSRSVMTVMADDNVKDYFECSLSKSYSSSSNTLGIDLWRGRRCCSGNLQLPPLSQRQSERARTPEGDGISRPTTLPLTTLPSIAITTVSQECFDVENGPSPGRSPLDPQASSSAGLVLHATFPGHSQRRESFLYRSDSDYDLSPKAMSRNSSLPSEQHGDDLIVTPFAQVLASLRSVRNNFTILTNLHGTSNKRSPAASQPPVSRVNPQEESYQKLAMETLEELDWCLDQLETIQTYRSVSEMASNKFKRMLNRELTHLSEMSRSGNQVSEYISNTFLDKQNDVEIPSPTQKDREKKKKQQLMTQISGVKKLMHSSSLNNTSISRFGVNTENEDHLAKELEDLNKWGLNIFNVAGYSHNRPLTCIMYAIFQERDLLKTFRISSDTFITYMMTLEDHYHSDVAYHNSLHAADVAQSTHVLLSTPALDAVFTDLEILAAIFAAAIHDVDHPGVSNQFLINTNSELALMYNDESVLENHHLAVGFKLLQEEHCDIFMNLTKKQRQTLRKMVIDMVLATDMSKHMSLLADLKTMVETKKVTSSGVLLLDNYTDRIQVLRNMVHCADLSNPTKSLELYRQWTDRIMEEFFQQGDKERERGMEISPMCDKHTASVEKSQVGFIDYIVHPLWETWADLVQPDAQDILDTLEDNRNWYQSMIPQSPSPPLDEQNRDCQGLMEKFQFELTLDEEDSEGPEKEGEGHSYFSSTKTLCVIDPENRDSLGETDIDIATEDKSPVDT
Sequence of Glucocorticoid receptor (Homo sapiens) (P04150 whole entry, looked up, the tested form may be a part): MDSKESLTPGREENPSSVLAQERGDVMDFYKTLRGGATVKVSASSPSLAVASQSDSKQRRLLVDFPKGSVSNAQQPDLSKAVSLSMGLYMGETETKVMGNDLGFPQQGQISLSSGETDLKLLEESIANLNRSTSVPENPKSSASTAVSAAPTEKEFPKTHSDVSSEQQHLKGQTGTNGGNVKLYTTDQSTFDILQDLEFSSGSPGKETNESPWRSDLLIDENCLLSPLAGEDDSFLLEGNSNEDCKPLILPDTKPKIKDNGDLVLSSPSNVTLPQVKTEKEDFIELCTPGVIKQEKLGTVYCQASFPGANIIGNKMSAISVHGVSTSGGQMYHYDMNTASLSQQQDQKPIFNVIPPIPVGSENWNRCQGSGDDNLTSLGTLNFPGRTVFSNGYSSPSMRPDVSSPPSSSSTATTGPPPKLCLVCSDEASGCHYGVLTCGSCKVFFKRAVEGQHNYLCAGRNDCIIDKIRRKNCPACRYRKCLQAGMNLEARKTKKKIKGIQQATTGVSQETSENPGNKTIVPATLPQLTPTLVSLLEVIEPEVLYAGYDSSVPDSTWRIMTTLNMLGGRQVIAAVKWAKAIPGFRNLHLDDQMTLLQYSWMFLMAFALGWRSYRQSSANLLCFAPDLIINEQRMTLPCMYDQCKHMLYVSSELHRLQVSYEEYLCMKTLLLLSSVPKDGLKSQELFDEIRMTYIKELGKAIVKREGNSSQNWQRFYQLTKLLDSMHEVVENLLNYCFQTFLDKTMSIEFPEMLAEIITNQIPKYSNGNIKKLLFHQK

COC(=O)C(Cc1ccccc1)NC(=O)C(N)CC(=O)O (stereo not drawn) (H-Asp-Phe-OMe; configuration not given here)
3.61%: max response [1, 8]
-5.71%: max response [1, 7]
inactive: activity change, negative = inhibition [1] 5.29% | Potency [2] | activity, negative = inhibition ([3]; parasite line A) 0% | activity, negative = inhibition ([3]; parasite line B) 12.1% | Potency (3D7) | Potency (C2A) | Potency (CP217) | Potency (CP237) | Potency (CP238) | Potency (CP252) | Potency (CP291) | Potency (CP297) | Potency (ECU) | Potency (HB3) | Potency (PAD) | Potency (PC26) | Potency (SC27B)

Cc1cc(O)c(C=O)c2c1C(=O)Oc1c(COC(=O)/C=C/C(=O)O)c(O)c(C(=O)O)c(C)c1O2
3.61%: max response [1, 8]
inactive: activity change, negative = inhibition [1] 4.28%
6.76%: max response [1, 7]

CC[C@H](C(=O)[C@H](C)[C@H](O)[C@H](C)CCc1ccc(C)c(O)c1C(=O)O)[C@H]1O[C@](CC)([C@@H]2CC[C@@](O)(CC)[C@H](C)O2)C[C@H]1C
active: Potency [1] 14100 nM
-85.1%: max response [1, 8]
inactive: Potency [4] > 20600 nM | outcome [5]
-26.4%: max response [1, 7]

C/C1=C2N=C(/C=C3N=C(/C(C)=C4\[N-]C(C)(C5N=C1C(C)(CCC(=O)NCC(C)OP(=O)([O-])O[C@H]1C(O)C(n6cnc7cc(C)c(C)cc76)O[C@@H]1CO)C5CC(N)=O)C(C)(CC(N)=O)C4CCC(N)=O)C(C)(CC(N)=O)C\3CCC(N)=O)C(C)(C)C/2CCC(N)=O.[CH2-]C1OC(n2cnc3c(N)ncnc32)C(O)C1O.[Co] (some centres undefined)
inactive: activity change, negative = inhibition [1] 3.3% | Potency [2] | activity, negative = inhibition ([3]; parasite line A) 4.62% | activity, negative = inhibition ([3]; parasite line B) 4.58% | Potency (3D7) | Potency (C2A) | Potency (CP217) | Potency (CP237) | Potency (CP238) | Potency (CP252) | Potency (CP291) | Potency (CP297) | Potency (ECU) | Potency (HB3) | Potency (PAD) | Potency (PC26) | Potency (SC27B)
22.1%: max response [1, 7]
29.7%: max response [1, 8]

NC(C(=O)O)[C@@H]1CC(Cl)=NO1 (some centres undefined)
29%: max response [1, 8]
active: Potency ([3]; parasite line A) 1260 nM | Potency ([3]; parasite line B) 2820 nM | Potency (3D7) 1000 nM | Potency (C2A) 1120 nM | Potency (CP217) 1120 nM | Potency (CP237) 1260 nM | Potency (CP238) 2820 nM | Potency (CP252) 2820 nM | Potency (CP291) 2130 nM | Potency (CP297) 3380 nM | Potency (ECU) 2240 nM | Potency (HB3) 1780 nM | Potency (PAD) 708 nM | Potency (PC26) 1900 nM | Potency (SC27B) 1410 nM
16.9%: max response [1, 7]
inactive: activity change, negative = inhibition [1] 6.89% | Potency [6] | Potency [2]

NCC1CCC(N)C(O[C@@H]2C(O)[C@H](O[C@H]3OC(CO)C(O)C(N)C3O)[C@@H](N)C[C@H]2N)O1 (some centres undefined)
inactive: activity change, negative = inhibition [1] 9.66% | Potency [6] | Potency [2] | activity, negative = inhibition ([3]; parasite line A) 7.73% | activity, negative = inhibition ([3]; parasite line B) 10.2% | Potency (3D7) | Potency (C2A) | Potency (CP217) | Potency (CP237) | Potency (CP238) | Potency (CP252) | Potency (CP291) | Potency (CP297) | Potency (ECU) | Potency (HB3) | Potency (PAD) | Potency (PC26) | Potency (SC27B)
28.1%: max response [1, 7]
44.9%: max response [1, 8]

CC1(C)SC2C(N3C(=O)C(c4ccccc4)NC3(C)C)C(=O)N2C1C(=O)O (centres undefined)
inactive: activity change, negative = inhibition [1] 8.56% | Potency [2] | activity, negative = inhibition ([3]; parasite line A) -1.6% | activity, negative = inhibition ([3]; parasite line B) 9.57% | Potency (3D7) | Potency (C2A) | Potency (CP217) | Potency (CP237) | Potency (CP238) | Potency (CP252) | Potency (CP291) | Potency (CP297) | Potency (ECU) | Potency (HB3) | Potency (PAD) | Potency (PC26) | Potency (SC27B)
31%: max response [1, 8]
12.6%: max response [1, 7]

C[C@]12CCC(=O)C=C1CCC1C2C(=O)C[C@]2(C)C1CC[C@]2(O)C(=O)CO (some centres undefined)
22.5%: max response [1, 7]
inactive: activity change, negative = inhibition [1] -0.346% | Potency [6] | Potency [2] | activity, negative = inhibition ([3]; parasite line A) 3.27% | activity, negative = inhibition ([3]; parasite line B) -0.753% | Potency (3D7) | Potency (C2A) | Potency (CP217) | Potency (CP237) | Potency (CP238) | Potency (CP252) | Potency (CP291) | Potency (CP297) | Potency (ECU) | Potency (HB3) | Potency (PAD) | Potency (PC26) | Potency (SC27B)
22%: max response [1, 8]

C[C@]12C=CC(=O)C=C1CCC1C2C(O)C[C@]2(C)C1CC[C@]2(O)C(=O)CO (some centres undefined)
24.5%: max response [1, 8]
19.1%: max response [1, 7]
inactive: activity change, negative = inhibition [1] 4.07% | Potency [6] | Potency [2] | activity, negative = inhibition ([3]; parasite line A) 13% | activity, negative = inhibition ([3]; parasite line B) 6.28% | Potency (3D7) | Potency (C2A) | Potency (CP217) | Potency (CP237) | Potency (CP238) | Potency (CP252) | Potency (CP291) | Potency (CP297) | Potency (ECU) | Potency (HB3) | Potency (PAD) | Potency (PC26) | Potency (SC27B)

CC(C)=CCC[C@](C)(O)C1CC=C(C)CC1 (some centres undefined)
-2.85%: max response [1, 7]
4.12%: max response [1, 8]
inactive: activity change, negative = inhibition [1] 6.04% | Potency [2] | activity, negative = inhibition ([3]; parasite line A) -5.22% | activity, negative = inhibition ([3]; parasite line B) 7.19% | Potency (3D7) | Potency (C2A) | Potency (CP217) | Potency (CP237) | Potency (CP238) | Potency (CP252) | Potency (CP291) | Potency (CP297) | Potency (ECU) | Potency (HB3) | Potency (PAD) | Potency (PC26) | Potency (SC27B)

CC1CCC(C(C)C)C(=O)C1 (centres undefined)
inactive: activity change, negative = inhibition [1] 1.11% | Potency [6] | Potency [2] | activity, negative = inhibition ([3]; parasite line A) 0.527% | activity, negative = inhibition ([3]; parasite line B) 15.7% | Potency (3D7) | Potency (C2A) | Potency (CP217) | Potency (CP237) | Potency (CP238) | Potency (CP252) | Potency (CP291) | Potency (CP297) | Potency (ECU) | Potency (HB3) | Potency (PAD) | Potency (PC26) | Potency (SC27B)
14.2%: max response [1, 8]
11.5%: max response [1, 7]

CC[C@@]12CCCN3CCc4c(n(c5ccccc45)[C@](O)(C(=O)OC)C1)C32 (some centres undefined)
inactive: activity change, negative = inhibition [1] 6.08% | Potency [6] | Potency [2] | activity, negative = inhibition ([3]; parasite line A) 4.65% | activity, negative = inhibition ([3]; parasite line B) -5.85% | Potency (3D7) | Potency (C2A) | Potency (CP217) | Potency (CP237) | Potency (CP238) | Potency (CP252) | Potency (CP291) | Potency (CP297) | Potency (ECU) | Potency (HB3) | Potency (PAD) | Potency (PC26) | Potency (SC27B)
25.6%: max response [1, 7]
38.6%: max response [1, 8]
